# Measured values: ChEMBL document CHEMBL4888484, “Replenishing the malaria drug discovery pipeline: Screening and hit evaluation of the MMV Hit Generation Library 1 (HGL1) against asexual blood stage Plasmodium falciparum ,using a nano luciferase reporter read-out” (2022)
# The campaign covered roughly 150,000 compounds. About 540 (0.36%) showed an effect of 50% or more. The entries come from a sample that favours strong results as a whole.
# System: Plasmodium falciparum
# Test: Primary screen in NF54 nanoGlo assay, in single point, at 2uM, 72h; a lower Z score goes with more inhibition
# Type: functional, Erythrocyte
# Conditions: timepoint 72 hour
Structure (SMILES),% Inhibition [%],Z score
Cc1cc2nc[nH]c2c(NC(=O)CCc2cc3n(n2)CCNC3)c1C,-7,1.44
CCOCC1CCN(CCc2ccc3c(c2)CCO3)CC1,-4,0.71
COc1ccc(F)c(-c2cc(N)nc(N(C)C)n2)c1,-15,2.16
O=S(=O)(Nc1cccc2ccccc12)c1cccs1,35,-3.95
O=C(O)[C@H]1CCCN(C2CCN(Cc3ccccc3)CC2)C1,-13,1.5
Cc1nn(-c2nc3ccccc3[nH]2)c2c1[C@@H](c1cccnc1)CC(=O)N2,68,-14.32
CN(CC(F)(F)F)C(=O)CNc1ncccn1,3,-0.38
C[C@H]1Cc2ccccc2N1C(=O)Cn1cc(-c2ccn(C)n2)nn1,6,-0.77
Cc1cccc(NC(=O)[C@H]2CCN(c3cn[nH]c(=O)c3)C2)c1,52,-0.4
CNc1cc(C)nc(N2C[C@H](C)[C@@](O)(C3CC3)C2)n1,7,-1.4
COc1cc(C)c2[nH]c3c(c(=O)c2c1)CN(CC(=O)Nc1ccc(F)c(C)c1)CC3,43,-1.61
CCn1cc(-c2nc(-c3ccccc3)no2)c(=O)c2cc(F)c(N3CCCCC3)cc21,-9,1.55
O=C(Nc1cnccc1CO)c1csc(C2CCCCC2)c1,0,0.04
CC(C)(C)OC(=O)N1CC(CNC2(c3ncon3)CCC2)C1,9,-1.69
CCCNS(=O)(=O)c1ccc(C(=O)N2C[C@H]3CC[C@@H](C2)N(C)C3)cc1,-7,1.2
Cc1ccc(S(=O)(=O)c2c(NS(=O)(=O)c3ccc(F)cc3)n(CCc3ccccc3)c3nc4ccccc4nc23)cc1,98,-8.73
CC(C)c1nccn1CCC(=O)Nc1ncn(C2CCCCC2)n1,50,1.4
Cc1cc(O)nc2ccc(NC(=O)c3cccc(F)c3)cc12,5,-0.52
CN1CCC(Oc2nc3ccc(F)cc3o2)CC1,-11,1.44
O=C(c1cc(-c2ccco2)n[nH]1)N1CCC(Oc2ccccn2)CC1,-4,0.71
C[C@@]1(NC(=O)CCc2nc(C3CCCC3)no2)CC=CCC1,-10,1.9

Structure (SMILES),% Inhibition [%],Z score
CC=Cc1ccc(OCC(=O)Nc2cccc(NC(=O)Nc3ccccc3)c2)c(OC)c1,-7,0.59
O=c1nc2n(nc1-c1ccccc1)C1(CCCCC1)Nc1ccccc1-2,-10,1.25
Cc1n[nH]c(C)c1S(=O)(=O)Nc1cccc2cccnc12,-2,0.25
O=C(Nc1ccc(-c2c3ccccc3c(-c3ccc(NC(=O)c4cccc5ccccc45)cc3)c3ccccc23)cc1)c1cccc2ccccc12,-8,1.08
Cc1ccc(-c2c[n+](-c3ccc(OC(F)F)cc3)c3n2CCCCC3)cc1,66,-12.11
COc1ccc(C2=C[C@@H](c3ccc(F)cc3)n3ncc(C(=O)Nc4ccc(C)cc4)c3N2)cc1,2,-0.16
CCC1=C(c2ccc(C)cc2)S(=O)(=O)N=C1N1CCC(C(=O)NCCN2CCCC[C@@H]2C)CC1,53,-6.49
CCC[N+]1(CC#C[C@@](O)(c2ccccc2)C(C)(CC)CC)CCCCC1,54,-8.65
CN(C(=O)CC1(C(=O)O)CCC1)[C@H]1CCOc2ccc(Br)cc21,1,-0.26
Cc1ccc(CNC(=O)[C@]2(C)CCC(=O)N2CCCc2ccccc2)cc1,-16,1.5
O=C(Nc1ccc(Cl)c(N2CCCS2(=O)=O)c1)NC1CCOCC1,-13,1.52
CC(C)c1cc(NCCCn2ccnn2)nc(N)n1,-5,0.75
COc1ccc(C(=O)Nc2ccc3nc(N4CCC(C)CC4)cc(C)c3c2)cc1OC,7,-1.1
COc1ccccc1N(CC(=O)N[C@H](C)c1ccccc1)S(=O)(=O)c1ccc(C)cc1,1,-0.13
NC(=O)[C@@H]1CCCN1S(=O)(=O)c1ccc2c(c1)CCC(=O)N2,-13,1.82
CC(C)CCn1c(=O)c(-c2ccc3ccccc3n2)cc2ccccc21,-1,0.07
O=C1O[C@H]2CN(CCCc3ccccc3)C[C@H]2N1Cc1ccccn1,-16,1.43
NC(=O)c1ncc(Br)cc1N1CCC[C@H](F)C1,-6,0.95
Cc1ccc(-c2ccc(C(=O)Nc3cccnc3)o2)cc1Cl,-2,0.25
Cc1ccccc1CC(=O)N[C@H]1CCCCNC1=O,0,0.03
Cc1ccc2c(c1)c1c(n2S(=O)(=O)c2ccc(C(C)(C)C)cc2)CCCN(C)C1,67,-13.88
